About 2,100 (3.2%) of roughly 65,000 compounds showed an effect of 50% or more. The median lay at about -52%. The sample as a whole holds a higher share of strong results than the screen did.
tested on: Plasmodium falciparum; experiment: Screen against P. falciparum Asexual Blood Stage (ABS), at 5uM; assay type: functional, Dd2; settings: tested at 5 uM

| Structure (SMILES) | INHIBITION [%] |
| --- | --- |
| CN(C)CCn1ccnc1C1CCCN(c2nccc3ccccc23)C1 (centres undefined) | 57.4 |
| COc1ccc(CN2CCC(C(N)=O)C2)c(Br)c1OC (centres undefined) | -93.4 |
| Cc1noc(CS(=O)(=O)C(C)C(=O)N(C)c2ccccc2)n1 (centres undefined) | -10 |
| c1ccc(CC2CCN(Cc3ccnc(-c4cccnc4)n3)CC2)cc1 | -20 |
| CNC(=O)c1cccc(CNC(C)c2cc(C)ccc2OC(F)F)c1 (centres undefined) | 60.1 |
| CN(C)S(=O)(=O)N1CC[C@]2(O)CCN(Cc3cc(F)cc(F)c3)C[C@@H]2C1 | -81.9 |
| Cc1occc1C(=O)N1CCC2(CCN(Cc3ccccn3)C2=O)C1 (centres undefined) | -30.7 |
| OC[C@@H]1CCCN1c1nccc(-c2c[nH]nc2-c2ccncc2)n1 | 68.3 |
| OC[C@H]1CN(Cc2c(Cl)cncc2Cl)C[C@H]1CN1CCOCC1 | -53.1 |
| CC(C)c1nnsc1CNC(=O)C1CCCN(C(=O)N(C)C)C1 (centres undefined) | -18.2 |
| Cc1ccc(CN2CC3(CCN(C(=O)c4cscn4)C3)C2)o1 | -13.6 |
| Cc1nccn1-c1cccc(C2CCCN(C3CCCC3)C2)n1 (centres undefined) | 1.22 |
| O=C(NCCCn1ccnc1)N1CCCC1c1ccncc1 (centres undefined) | -65.7 |
| Cn1cc(CN2CCc3ccc(=O)n(CC4CC4)c3CC2)cn1 | -67.9 |
| Cc1ccc(F)c(S(=O)(=O)N2CCCC2c2ccncc2)c1 (centres undefined) | -73.9 |
| COc1nc2ccn(CCc3cnccn3)c(=O)c2cc1C#N | -11.9 |
| CCCN1CCC(CNC(=O)C2(c3cc(C)cc(C)c3)CCC2)C1 (centres undefined) | 41.6 |
| COc1ccc(NC(=O)c2nc3ccccc3n(C)c2=O)cc1OC | -33.5 |
| CCCC(=O)N(CCCN1CCOCC1)c1nc2c(Cl)cccc2s1 | -1.93 |
| CCN(CC)C1CCN(C(=O)c2cc3cc(C)cc(C)c3nc2C)CC1 | 56.8 |
| CN1CCCN(c2nccc(-c3cc(C(=O)O)ccn3)n2)CC1 | -113 |
| O=C1Nc2ccccc2CN(CC2CC2)C12CCNC2 (centres undefined) | -2.03 |
| Cc1cccc(-c2nc(N)nc3c2CN(C(=O)c2cc(C)n[nH]2)C3C)c1 (centres undefined) | 32.2 |
| Cc1ccc(NC2CCN(C(=O)c3c(C)noc3C)CC2)nn1 | -103 |
| CCNC(=O)[C@@H]1C[C@@H](N)CN1Cc1ccc(-c2ccccc2C#N)o1 | -71.4 |
| COCCC1CN(c2nc(-c3ccccc3)nc3c2CCNC3)CCO1 (centres undefined) | -21.7 |

| Structure (SMILES) | INHIBITION [%] |
| --- | --- |
| N[C@H]1CCCN(S(=O)(=O)c2ccc(C(=O)NCC(F)F)cc2)C1 | -117 |
| Cc1cccc(-c2nccnc2C2CCCN(C)C2)c1C (centres undefined) | 2.65 |
| O=C(c1n[nH]c(=O)c2ccccc12)N1CCC(O)(CN2CCOCC2)C1 (centres undefined) | -74.2 |
| CC(C)C(NCc1ccc(Cn2cncn2)cc1)c1ccc(F)cn1 (centres undefined) | -59.5 |
| Cc1nc(CN2CCCCC2Cn2cncn2)nc2ccccc12 (centres undefined) | -50.6 |
| O=C(NCCc1ccccn1)[C@@H]1CC[C@@H]2[C@@H](CCN2Cc2ccoc2)O1 | -60.9 |
| CSCc1ccc(CNC2CCCN(c3ccc(C)nn3)C2)o1 (centres undefined) | -38.5 |
| CC(C)c1nccc(CN2CCC(O)(CN3CCCCC3)C2)n1 (centres undefined) | 32.8 |
| CN(C)c1ccc(CNC2(c3ccc(F)cc3)CCOCC2)cc1F | 28.8 |
| O=C(c1occc1CN1C(=O)Cc2ccccc21)N1CC(O)C1 | -89.1 |
| c1cc(-c2c[nH]nc2C2CCCCC2)nc(N2CCCCCC2)n1 | 1.32 |
| CC(c1ccc(F)cc1F)N1CCN(CCC(=O)NC(N)=O)CC1 (centres undefined) | 64 |
| CCCc1noc(CN2CCN(CCO)CC2)n1 | 50.5 |
| NCC1CN(C(=O)c2cccc(-n3cccn3)c2)CCO1 (centres undefined) | -21.2 |
| COc1ccc2[nH]nc(CN3CCC(C(C)N(C)C)CC3)c2c1 (centres undefined) | 64.4 |
| Cc1[nH]c2ccccc2c1-c1ccnc(N[C@H](CO)CC(C)C)n1 | 51.9 |
| CN(C)C(=O)COCc1cncc2c1CCN(Cc1ccccn1)C2 | 25.8 |
| CN(C)C(CNS(=O)(=O)c1cc(F)ccc1F)c1cccn1C (centres undefined) | 54.6 |
| CN(Cc1ccccc1CNC(=O)C1CNC(=O)N1)C1CCCCC1 (centres undefined) | -35 |
| Cc1[nH]c(=O)[nH]c(=O)c1CN1CCCC(CCc2ccc(F)cc2F)C1 (centres undefined) | 52 |
| Cc1cccc(Nc2cc(C)nc(C3CCN(C(C)C)C3)n2)n1 (centres undefined) | -36.6 |
| Cc1cc(-c2cnc(NC3CC3)nc2-c2ccoc2C)on1 | -62 |
| CN(C)C(=O)CN1C(=O)C[C@@H]2[C@@H]1CCN2Cc1cccc(C#N)c1 | -63 |
| c1cnc(N2CCC3(CC2)CC(NCC2CC2)c2ccccc23)nc1 (centres undefined) | 54.2 |
| COCC(=O)N[C@@H]1CN(Cc2ccc3c(c2)OCCO3)C[C@H]1O | -66.5 |
| O=C(Nc1cccc(C2SCCS2)c1)C1CCCN1c1nccs1 (centres undefined) | 36.7 |

| Structure (SMILES) | INHIBITION [%] |
| --- | --- |
| CCOCCN1CCN(C=C2NN=C(c3occc3C)O2)CC1 | -7.75 |
| CC1N(C)C(=O)COC12CCN(Cc1ccsc1)CC2 (centres undefined) | -52.9 |
| CN(Cc1cccs1)C(=O)CN1CCOC(Cn2cncn2)C1 (centres undefined) | -56 |
| CC(O)CN1CCN(Cc2csc(-c3ncccn3)n2)CC1 (centres undefined) | -107 |
| Cc1cc(C(N)=O)c2c(Br)cccc2n1 | -105 |
| O=C(c1cnco1)N1CCC(Cc2cnc3ccccc3c2)CC1 | -56.6 |
| CC(C)CNc1cc(-c2c[nH]nc2C2CCN(C(=O)C3CC3)C2)ccn1 (centres undefined) | 84.6 |
| Cc1cc(C)n(CCCNc2ncnc3c2NC(=O)CN3)n1 | -40.1 |
| CC(C)n1nc2c(cc1=O)CN(c1ncnc3ccsc13)CC2 | -31 |
| CC(C)n1nc(CN2CCCC2)c2c1CN(CC1CC1)CC2 | 55.7 |
| CCN(CC)C1CCN(C(=O)NCc2cccc(-n3cccn3)c2)C1 (centres undefined) | -61.3 |
| COCCN1C[C@@H]2[C@@H](OC)CCN(Cc3cccs3)[C@@H]2C1 | 66.1 |
| CN(CC1CCCCC1)C(=O)c1ccc(-n2ncc(C#N)c2N)cc1 | -48.5 |
| CNC(=O)C1(N2CCC[C@H]2C(=O)NC2CC2)CCCCC1 | -145 |
| c1cnnc(N2CCCC2CNCc2nc(-c3ccoc3)no2)c1 (centres undefined) | 35.2 |
| O=C(CC1CCCC1)N1C[C@@H]2CCN(c3cccnc3)C[C@@H]2C1 | -58.1 |
| CC(C)[C@@H]1CN(CCOc2ccc(Cl)cc2)C[C@H]1NS(C)(=O)=O | 45.9 |
| Cc1ccc(CN2CCN(c3cncc(N(C)C)n3)CC2=O)cc1C | -30 |
| Cc1nc(C)n(CC2CCCN2CCCOc2ccc(C#N)cc2)n1 (centres undefined) | -33.2 |
| Cc1nn(C)c(C)c1CNCc1cccnc1N1CCOCC1 | -43.9 |
| N#Cc1ccc(CN2CCCC2Cn2cccn2)c(F)c1 (centres undefined) | -129 |
| CC(NCc1cccc(Cl)c1)c1ccc(OCC(=O)NC2CC2)cc1 (centres undefined) | 51.7 |
| CN(Cc1cccnc1)[C@@H]1CN(Cc2nccn2C)[C@@H]2CCCO[C@H]12 | -13.9 |
| O=C(O)CC(NC(=O)c1ccccc1OC(F)F)c1cccs1 (centres undefined) | -127 |
| CC(C)COC(=O)N1CC(=O)N(CCc2ccccc2)CC(O)C1 (centres undefined) | -47.8 |
| COc1ccccc1OCCNCc1c(C)nn(C)c1N(C)C | 60 |

| Structure (SMILES) | INHIBITION [%] |
| --- | --- |
| Cc1nc(C)c(C(=O)N2C[C@@H](C(=O)O)[C@H](C3CC3)C2)s1 | -75.7 |
| CN(C)[C@@H]1CO[C@H](CNC(=O)Nc2ccccc2)[C@H]1O | -60.7 |
| N#Cc1cccc(CN2CCC3(CC2)CC(c2ccncc2)C(=O)N3)c1 (centres undefined) | -29.8 |
| CN(Cc1cccnc1)C(CO)c1cccc(Br)c1 (centres undefined) | -135 |
| CCOCC1CCN(C(=O)Nc2ccc3c(c2)CCCN3C)C1 (centres undefined) | 58.9 |
| CN1CCN(Cc2ccc(Cl)cc2)CC1C(=O)O (centres undefined) | -94.1 |
| CN1CCCCC12CCN(C(=O)c1cccn1C)CC2 | -27 |
| Cc1ncc(CN(C)CCO)c2cc(C(=O)c3ccc(Br)cc3)oc12 | 49.9 |
| CCc1nc(CC(=O)N2CCn3c(CC)nnc3C2)cs1 | 52 |
| CC(CN1CCOCC1)n1cncc1-c1cnn(Cc2ccccc2)c1 (centres undefined) | -46.1 |
| Cc1ccsc1C(=O)NCc1ccnc(N2CCN(C)CC2)c1 | -35 |
| COCCN(CC1CC1)c1nc(CCN)nc2ccccc12 | 12.1 |
| CC(C)N(C)Cc1cnc2n1CCN(Cc1cccc(C#N)c1)C2 | 10.6 |
| c1ccc(NCc2cnc3n2CCN(C2CCOC2)CC3)nc1 (centres undefined) | -124 |
| COc1ccc(C[C@@H]2CC[C@H](CN(C)C3CCN(C)CC3)O2)cc1 | 50.9 |
| Cc1cccc(C)c1Oc1ncccc1CNC(=O)C1(C)CCCNC1 (centres undefined) | 56.1 |
| CCC(NC(N)=O)c1ccccc1OCC(=O)N1CCCC1 (centres undefined) | -37.9 |
| N#Cc1cccc(CN2C(=O)C3(CCNCC3)Nc3ccccc32)c1 | 67.9 |
| Cc1cc(C)c(CN2CCCC23Cc2ccccc2CNC3=O)c(C)c1 (centres undefined) | 8.96 |
| CCCc1ccc(C(=O)N2Cc3c(Cn4ccnc4)nn(C)c3C2)cc1 | -64.1 |
| OC[C@H]1CN(Cc2c(Cl)cccc2Cl)C[C@H]1CN1CCCCC1 | 50.8 |
| COCCN1CCN(CCCS(C)(=O)=O)CC1C (centres undefined) | -42.5 |
| CN1CCCc2cc(-c3cncn3CC(=O)NC(C)(C)C)ccc21 | -38.6 |
| COc1ccc(CC(=O)N2CCCC(n3nc(C)cc3C)C2)cc1 (centres undefined) | -9.14 |
| Cc1c(CN2CC[C@@H](N3CCC(O)CC3)[C@H](O)C2)[nH]c2ccc(Cl)cc12 | 54.6 |
| Cc1cnc(N2CCC3(CC2)CC3CNC(=O)C2CCC2)nc1 (centres undefined) | -57.8 |
